In PubChem BioAssay AID382 (SGCOxCompounds, 2006):
Values joined by “and” are separate entries in the source; they are usually repeats but may differ in a detail not shown here. Equal entries are not always repeated. Active and inactive are the calls of the source. How the calls were made is not given here.

Biological target: Dual specificity protein kinase CLK1 (Homo sapiens) (UniProt P49759)
Test: ligand-induced CLK1 melting temperature shift – biophysical, recombinant human kinase, DSF (AID 382)
Settings: Recombinant CLK1, thermal shift (DSF), buffer 10 mM HEPES, stronger effect = higher value
[1] = at 10 µM, protein 2 µM, pH 7.5, NaCl 150 mM, with 50 µM L-Arg/L-Glu (1:1)
[2] = at 10 µM, protein 2 µM, NaCl 150 mM
[3] = at 10 µM, protein 2 µM, NaCl 150 mM, with 50 mM Arg/Glu
[4] = at 10 µM, protein 2 µM, pH 7.5, NaCl 150 mM, with 50 mM Arg/Glu
[5] = measured here: replicate experiment 2, at 10 µM, run 2, protein 2 µM, NaCl 150 mM, with 50 mM Arg/Glu
[6] = measured here: replicate experiment 2, at 10 µM, run 2, protein 2 µM
[7] = measured here: replicate experiment 2, at 10 µM, run 2, protein 2 µM, NaCl 150 mM

Dual specificity protein kinase CLK1 (Homo sapiens), sequence (P49759 whole entry, looked up): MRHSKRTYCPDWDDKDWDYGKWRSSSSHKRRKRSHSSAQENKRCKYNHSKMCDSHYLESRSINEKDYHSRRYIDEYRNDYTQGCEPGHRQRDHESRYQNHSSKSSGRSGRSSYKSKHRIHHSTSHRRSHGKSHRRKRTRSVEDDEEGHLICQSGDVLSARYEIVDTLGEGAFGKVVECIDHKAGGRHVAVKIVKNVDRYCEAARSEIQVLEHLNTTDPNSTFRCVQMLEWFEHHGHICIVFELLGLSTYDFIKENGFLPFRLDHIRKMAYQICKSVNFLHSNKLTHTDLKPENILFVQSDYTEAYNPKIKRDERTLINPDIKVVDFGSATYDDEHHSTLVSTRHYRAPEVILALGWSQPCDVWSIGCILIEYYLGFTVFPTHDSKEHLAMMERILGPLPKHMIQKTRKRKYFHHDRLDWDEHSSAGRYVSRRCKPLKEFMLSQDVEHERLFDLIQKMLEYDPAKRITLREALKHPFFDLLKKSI

In the case of NC1=N/C(=C2\CCNC(=O)c3[nH]ccc32)C(=O)N1, the Tm shift [1] is reported as 6 Celsius (active).

For O=c1cc(-c2ccc(O)cc2)oc2cc(O)cc(O)c12, the Tm shift [2] was 5.94 Celsius (active).

In the case of CCC(CO)Nc1ccc2ncc(-c3ccc(O)cc3)n2n1 (stereo unspecified), the Tm shift [3] is reported as 7.54 Celsius (active).

For O=C1NC(=O)C(c2c[nH]c3ccccc23)=C1c1c[nH]c2ccccc12, the Tm shift [2] was 4.13 Celsius (active).

For Nc1ccc(-c2cnn3ccc(Nc4cccc(Cl)c4)nc23)cc1, the Tm shift [1] was 5.8 Celsius (active).

CC(C)n1cnc2c(Nc3cccc(Cl)c3)nc(NCCO)nc21 was tested, and the Tm shift [2] was 5.26 Celsius (active) and the Tm shift [4] was 4.6 Celsius (active).

For CC(O)(O)C1(O)C[C@@H]2O[C@@]1(C)n1c3ccccc3c3c4c(c5c6ccccc6n2c5c31)C(=O)NC4 (stereo partly specified), the Tm shift [4] was 5.1 Celsius (active).

In the case of O=Nc1c(-c2c(O)[nH]c3ccc(S(O)(O)O)cc23)[nH]c2ccccc12, the Tm shift [2] is reported as 3.64 Celsius (active).

In the case of COc1cc(O)c2c(c1)oc(=O)c1c3cc(O)c(O)cc3oc21, the Tm shift [2] is reported as 3.2 Celsius (active).

With Clc1cccc(-c2cnc3ccc(NC4CCOCC4)nn23)c1 the Tm shift [3] was 6.06 Celsius (active) and the Tm shift [5] was 5.83 Celsius.

With COCCNc1ccc2ncc(-c3cccc(Cl)c3)n2n1 the Tm shift [1] was 3.6 Celsius (active).

For Nc1ccc(-c2cnc3ccc(NC4CCOCC4)nn23)cc1, the Tm shift [1] was 4.8 Celsius (active).

With NC1=N/C(=C2/CCNC(=O)c3[nH]c(Br)cc32)C(=O)N1 the Tm shift (at 10 µM, protein 2 µM) was 4.9 Celsius (active), the Tm shift [4] was 4.4 Celsius (active) and the Tm shift [6] was 10.5 Celsius.

O=Nc1c(-c2c(O)[nH]c3ccc(I)cc23)[nH]c2ccccc12 was tested, and the Tm shift [2] was 5.14 Celsius (active).

For Clc1ccc(-c2cnc3ccc(NC4CCOCC4)nn23)cc1, the Tm shift [1] was 5.7 Celsius (active).

In the case of Clc1cccc(Nc2ccn3ncc(-c4ccsc4)c3n2)c1, the Tm shift (at 10 µM, protein 2 µM, pH 7.5, NaCl 150 mM) is reported as 3.45 Celsius (active).

With O=c1c(O)c(-c2ccc(O)c(O)c2)oc2cc(O)cc(O)c12 the Tm shift [2] was 8.34 Celsius (active) and 6.74 Celsius (active) and the Tm shift [7] was 6 Celsius.

For O=C1c2ccccc2-c2n[nH]c3cccc1c23, the Tm shift [2] was 4.9 Celsius (active) and the Tm shift [7] was 3.2 Celsius.

CC(C)[C@@H](CO)Nc1ccc2ncc(-c3cccc(Cl)c3)n2n1 was tested, and the Tm shift [1] was 3.9 Celsius (active).

With CCN(CC)CCNC(=O)c1c(C)[nH]c(/C=C2\C(=O)Nc3ccc(Cl)cc32)c1C the Tm shift [1] was 6.6 Celsius (active).

CCOC(=O)c1c(C)[nH]c(/C=C2\C(=O)Nc3ccccc32)c1C was tested, and the Tm shift (at 10 µM, protein 2 µM) was 8.66 Celsius (active).

For Nc1ncnc2c1c(I)cn2[C@@H]1O[C@H](CO)C(O)C1O (stereo partly specified), the Tm shift (at 10 µM, protein 2 µM) was 4.43 Celsius (active), the Tm shift [4] was 5.2 Celsius (active) and the Tm shift [6] was 10.5 Celsius.

For CC(=O)c1cccc(-c2cnc3ccc(NCC4CC4)nn23)c1, the Tm shift [3] was 5.75 Celsius (active) and the Tm shift [5] was 6.01 Celsius.

With Oc1cccc(-c2cnc3ccc(NCC4CC4)nn23)c1 the Tm shift [1] was 3.9 Celsius (active).

CN(C)CCCn1cc(C2=C(c3c[nH]c4ccccc34)C(=O)NC2=O)c2ccccc21 was tested, and the Tm shift [2] was 6.98 Celsius (active) and the Tm shift [4] was 4.4 Celsius (active).

In the case of O=Nc1c(-c2c(O)[nH]c3ccccc23)[nH]c2ccccc12, the Tm shift [2] is reported as 3.59 Celsius (active).
